Assays:
Assay in all cases: log2 ratio of Biotin-Ahx-Ub-VS probe labelling (fragment/DMSO); higher = less target engagement (more negative = stronger competition), active = hit call of the paper (q ≤ 0.05, log2 ratio ≤ -1)
Details in all cases: compound concentration: 200 uM; treatment time: 3 h
USP42 = molecular target: T1, USP42 (UniProt Q9H9J4)
T1 sequence (whole entry): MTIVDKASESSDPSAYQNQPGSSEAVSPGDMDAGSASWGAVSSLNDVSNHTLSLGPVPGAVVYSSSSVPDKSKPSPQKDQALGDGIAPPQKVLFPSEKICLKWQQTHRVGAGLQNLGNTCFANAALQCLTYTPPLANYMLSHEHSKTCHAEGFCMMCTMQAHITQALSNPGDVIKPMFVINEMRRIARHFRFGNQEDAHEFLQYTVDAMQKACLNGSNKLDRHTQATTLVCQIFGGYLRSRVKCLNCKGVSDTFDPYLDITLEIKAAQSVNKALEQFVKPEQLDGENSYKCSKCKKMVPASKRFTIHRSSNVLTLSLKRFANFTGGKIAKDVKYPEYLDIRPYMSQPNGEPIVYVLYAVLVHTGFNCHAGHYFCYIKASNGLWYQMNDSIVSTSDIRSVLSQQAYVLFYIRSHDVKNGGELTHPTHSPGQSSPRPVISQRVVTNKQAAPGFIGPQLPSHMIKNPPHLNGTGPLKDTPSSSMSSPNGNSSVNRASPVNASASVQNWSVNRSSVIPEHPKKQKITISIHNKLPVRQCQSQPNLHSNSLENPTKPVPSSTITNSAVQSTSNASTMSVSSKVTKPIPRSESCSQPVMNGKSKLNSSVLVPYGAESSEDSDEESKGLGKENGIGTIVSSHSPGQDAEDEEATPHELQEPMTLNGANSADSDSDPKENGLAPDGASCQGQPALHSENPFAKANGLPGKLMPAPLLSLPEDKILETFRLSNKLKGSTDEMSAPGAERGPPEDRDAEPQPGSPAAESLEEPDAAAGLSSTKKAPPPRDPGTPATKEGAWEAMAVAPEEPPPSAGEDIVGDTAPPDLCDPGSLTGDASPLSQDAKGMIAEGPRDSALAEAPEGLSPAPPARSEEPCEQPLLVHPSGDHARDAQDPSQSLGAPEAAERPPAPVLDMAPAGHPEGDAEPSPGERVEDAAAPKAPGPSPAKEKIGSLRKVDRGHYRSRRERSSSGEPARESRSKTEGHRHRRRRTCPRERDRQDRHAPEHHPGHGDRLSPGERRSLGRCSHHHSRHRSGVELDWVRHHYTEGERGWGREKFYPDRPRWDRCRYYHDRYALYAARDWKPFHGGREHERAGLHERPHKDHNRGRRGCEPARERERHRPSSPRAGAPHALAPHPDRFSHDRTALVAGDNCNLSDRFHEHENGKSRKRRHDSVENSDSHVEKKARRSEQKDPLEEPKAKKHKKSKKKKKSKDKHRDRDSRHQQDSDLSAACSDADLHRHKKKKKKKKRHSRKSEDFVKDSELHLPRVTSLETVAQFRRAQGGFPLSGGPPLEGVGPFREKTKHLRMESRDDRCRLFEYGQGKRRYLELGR
Procedure, shortened: (§1)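 HEK293T lysate in Tris/CHAPS/IGEPAL buffer with protease inhibitors (495 µg per sample) was given fragment at 200 µM or vehicle for 3 h, in triplicate. It then received Biotin-Ahx-Ub-VS at 0.5 µM final for 1 h. Labelled DUBs were NeutrAvidin-enriched, digested with LysC and trypsin, and run by diaPASEF LC-MS/MS. Values are average log2 fragment/vehicle ratios by unpaired t-test on global-median-normalised Spectronaut quantities of proteins with ≥2 unique peptides.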

USP46 = USP46 (UniProt P62068)
Chain of USP46 (P62068 whole entry): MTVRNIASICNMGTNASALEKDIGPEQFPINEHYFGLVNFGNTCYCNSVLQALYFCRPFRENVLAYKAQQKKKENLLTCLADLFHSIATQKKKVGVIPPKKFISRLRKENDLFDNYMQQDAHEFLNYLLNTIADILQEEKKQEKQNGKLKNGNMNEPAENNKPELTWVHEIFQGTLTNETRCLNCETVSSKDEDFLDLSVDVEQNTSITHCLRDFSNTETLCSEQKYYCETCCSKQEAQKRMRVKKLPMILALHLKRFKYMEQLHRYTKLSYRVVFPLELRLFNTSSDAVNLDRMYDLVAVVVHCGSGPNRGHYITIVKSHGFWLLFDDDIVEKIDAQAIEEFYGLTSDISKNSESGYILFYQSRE
Procedure, shortened: as §1

USP47 = molecular target: T2, USP47 (UniProt Q96K76)
T2 sequence (whole entry): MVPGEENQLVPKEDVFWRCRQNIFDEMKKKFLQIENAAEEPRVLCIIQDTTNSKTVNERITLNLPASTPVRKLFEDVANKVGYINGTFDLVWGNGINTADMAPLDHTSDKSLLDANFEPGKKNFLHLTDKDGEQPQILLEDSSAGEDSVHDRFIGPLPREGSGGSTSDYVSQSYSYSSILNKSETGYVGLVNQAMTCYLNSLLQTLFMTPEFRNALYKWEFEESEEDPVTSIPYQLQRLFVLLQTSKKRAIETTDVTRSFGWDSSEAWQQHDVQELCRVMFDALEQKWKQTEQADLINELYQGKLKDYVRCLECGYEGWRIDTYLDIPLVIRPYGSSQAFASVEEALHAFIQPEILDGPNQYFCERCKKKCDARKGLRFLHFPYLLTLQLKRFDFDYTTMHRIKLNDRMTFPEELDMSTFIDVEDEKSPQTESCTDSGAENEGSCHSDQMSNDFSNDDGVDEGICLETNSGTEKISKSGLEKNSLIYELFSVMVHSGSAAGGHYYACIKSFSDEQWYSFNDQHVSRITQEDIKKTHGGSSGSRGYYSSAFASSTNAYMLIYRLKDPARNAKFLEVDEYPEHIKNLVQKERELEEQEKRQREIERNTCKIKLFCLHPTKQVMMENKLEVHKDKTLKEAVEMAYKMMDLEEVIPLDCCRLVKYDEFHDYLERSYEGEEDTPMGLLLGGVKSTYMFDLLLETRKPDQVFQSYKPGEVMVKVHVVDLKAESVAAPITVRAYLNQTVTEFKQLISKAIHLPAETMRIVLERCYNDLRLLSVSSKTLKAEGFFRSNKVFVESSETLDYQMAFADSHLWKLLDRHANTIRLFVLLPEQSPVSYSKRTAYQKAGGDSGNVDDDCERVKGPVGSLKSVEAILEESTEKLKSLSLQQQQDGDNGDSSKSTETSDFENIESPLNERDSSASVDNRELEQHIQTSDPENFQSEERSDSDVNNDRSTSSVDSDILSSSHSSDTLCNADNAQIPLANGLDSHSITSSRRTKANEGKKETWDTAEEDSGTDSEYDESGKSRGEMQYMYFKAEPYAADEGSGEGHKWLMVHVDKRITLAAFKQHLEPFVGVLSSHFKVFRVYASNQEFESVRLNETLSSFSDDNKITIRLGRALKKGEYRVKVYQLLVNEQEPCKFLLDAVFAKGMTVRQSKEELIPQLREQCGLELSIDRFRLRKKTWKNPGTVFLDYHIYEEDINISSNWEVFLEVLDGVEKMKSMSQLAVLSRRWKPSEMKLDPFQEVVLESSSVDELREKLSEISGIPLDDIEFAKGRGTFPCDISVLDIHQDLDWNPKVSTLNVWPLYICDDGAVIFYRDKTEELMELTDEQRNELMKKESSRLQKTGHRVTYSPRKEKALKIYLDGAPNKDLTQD
Procedure, shortened: as §1

USP48 = molecular target: T3, USP48 (UniProt Q86UV5)
T3 sequence (whole entry): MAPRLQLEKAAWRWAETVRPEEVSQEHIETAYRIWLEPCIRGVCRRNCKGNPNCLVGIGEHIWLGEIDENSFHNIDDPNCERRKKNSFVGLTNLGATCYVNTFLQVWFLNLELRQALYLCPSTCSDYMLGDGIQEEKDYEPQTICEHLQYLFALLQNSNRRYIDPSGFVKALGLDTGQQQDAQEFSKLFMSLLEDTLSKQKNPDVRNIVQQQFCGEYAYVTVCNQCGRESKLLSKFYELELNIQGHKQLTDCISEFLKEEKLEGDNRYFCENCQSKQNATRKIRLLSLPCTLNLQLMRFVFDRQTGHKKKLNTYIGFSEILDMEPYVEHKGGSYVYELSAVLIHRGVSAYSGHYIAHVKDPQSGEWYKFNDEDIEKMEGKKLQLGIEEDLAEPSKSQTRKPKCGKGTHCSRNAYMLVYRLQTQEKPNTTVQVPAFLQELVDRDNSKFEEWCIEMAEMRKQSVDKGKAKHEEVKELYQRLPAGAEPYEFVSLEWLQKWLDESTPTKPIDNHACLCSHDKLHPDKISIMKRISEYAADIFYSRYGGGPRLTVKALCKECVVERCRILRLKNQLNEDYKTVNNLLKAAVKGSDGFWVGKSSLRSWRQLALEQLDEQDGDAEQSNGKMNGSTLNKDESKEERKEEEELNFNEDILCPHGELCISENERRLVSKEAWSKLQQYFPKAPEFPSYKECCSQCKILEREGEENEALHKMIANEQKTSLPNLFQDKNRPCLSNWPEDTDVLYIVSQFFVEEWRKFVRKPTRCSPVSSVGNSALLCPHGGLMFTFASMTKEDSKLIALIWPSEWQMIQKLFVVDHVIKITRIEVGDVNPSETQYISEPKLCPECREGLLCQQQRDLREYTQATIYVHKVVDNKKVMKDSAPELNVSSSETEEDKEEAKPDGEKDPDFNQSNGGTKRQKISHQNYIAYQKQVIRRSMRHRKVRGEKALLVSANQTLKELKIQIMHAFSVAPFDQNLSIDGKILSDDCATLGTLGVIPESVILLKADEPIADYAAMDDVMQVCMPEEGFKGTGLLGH
Procedure, shortened: as §1

USP5 = molecular target: T4, USP5 (UniProt P45974)
T4 sequence (whole entry): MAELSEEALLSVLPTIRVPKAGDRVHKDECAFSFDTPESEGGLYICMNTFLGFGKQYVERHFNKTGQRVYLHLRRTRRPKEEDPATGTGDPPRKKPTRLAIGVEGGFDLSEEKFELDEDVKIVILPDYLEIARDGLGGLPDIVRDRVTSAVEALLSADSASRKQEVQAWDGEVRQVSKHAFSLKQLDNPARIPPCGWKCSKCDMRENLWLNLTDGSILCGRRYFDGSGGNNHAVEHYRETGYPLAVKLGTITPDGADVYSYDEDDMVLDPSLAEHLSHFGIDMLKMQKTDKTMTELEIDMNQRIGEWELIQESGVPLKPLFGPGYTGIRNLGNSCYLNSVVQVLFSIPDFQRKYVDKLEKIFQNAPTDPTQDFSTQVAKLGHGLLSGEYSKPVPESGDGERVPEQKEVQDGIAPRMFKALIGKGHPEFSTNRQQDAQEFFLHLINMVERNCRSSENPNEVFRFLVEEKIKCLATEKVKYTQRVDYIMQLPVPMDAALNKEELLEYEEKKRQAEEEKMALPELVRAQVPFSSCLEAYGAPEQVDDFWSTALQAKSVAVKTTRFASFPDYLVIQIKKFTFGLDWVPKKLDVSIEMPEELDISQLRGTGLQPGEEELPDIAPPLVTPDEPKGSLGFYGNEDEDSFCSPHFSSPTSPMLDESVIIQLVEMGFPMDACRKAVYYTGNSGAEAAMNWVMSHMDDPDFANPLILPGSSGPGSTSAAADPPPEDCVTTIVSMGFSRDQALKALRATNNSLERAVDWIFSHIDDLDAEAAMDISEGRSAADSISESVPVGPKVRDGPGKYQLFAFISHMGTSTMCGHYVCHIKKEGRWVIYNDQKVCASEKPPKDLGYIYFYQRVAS
Procedure, shortened: as §1

USP54 = USP54 (UniProt Q70EL1)
Procedure, shortened: as §1

USP7 = USP7 (UniProt Q93009)
Chain of USP7 (Q93009 whole entry, looked up): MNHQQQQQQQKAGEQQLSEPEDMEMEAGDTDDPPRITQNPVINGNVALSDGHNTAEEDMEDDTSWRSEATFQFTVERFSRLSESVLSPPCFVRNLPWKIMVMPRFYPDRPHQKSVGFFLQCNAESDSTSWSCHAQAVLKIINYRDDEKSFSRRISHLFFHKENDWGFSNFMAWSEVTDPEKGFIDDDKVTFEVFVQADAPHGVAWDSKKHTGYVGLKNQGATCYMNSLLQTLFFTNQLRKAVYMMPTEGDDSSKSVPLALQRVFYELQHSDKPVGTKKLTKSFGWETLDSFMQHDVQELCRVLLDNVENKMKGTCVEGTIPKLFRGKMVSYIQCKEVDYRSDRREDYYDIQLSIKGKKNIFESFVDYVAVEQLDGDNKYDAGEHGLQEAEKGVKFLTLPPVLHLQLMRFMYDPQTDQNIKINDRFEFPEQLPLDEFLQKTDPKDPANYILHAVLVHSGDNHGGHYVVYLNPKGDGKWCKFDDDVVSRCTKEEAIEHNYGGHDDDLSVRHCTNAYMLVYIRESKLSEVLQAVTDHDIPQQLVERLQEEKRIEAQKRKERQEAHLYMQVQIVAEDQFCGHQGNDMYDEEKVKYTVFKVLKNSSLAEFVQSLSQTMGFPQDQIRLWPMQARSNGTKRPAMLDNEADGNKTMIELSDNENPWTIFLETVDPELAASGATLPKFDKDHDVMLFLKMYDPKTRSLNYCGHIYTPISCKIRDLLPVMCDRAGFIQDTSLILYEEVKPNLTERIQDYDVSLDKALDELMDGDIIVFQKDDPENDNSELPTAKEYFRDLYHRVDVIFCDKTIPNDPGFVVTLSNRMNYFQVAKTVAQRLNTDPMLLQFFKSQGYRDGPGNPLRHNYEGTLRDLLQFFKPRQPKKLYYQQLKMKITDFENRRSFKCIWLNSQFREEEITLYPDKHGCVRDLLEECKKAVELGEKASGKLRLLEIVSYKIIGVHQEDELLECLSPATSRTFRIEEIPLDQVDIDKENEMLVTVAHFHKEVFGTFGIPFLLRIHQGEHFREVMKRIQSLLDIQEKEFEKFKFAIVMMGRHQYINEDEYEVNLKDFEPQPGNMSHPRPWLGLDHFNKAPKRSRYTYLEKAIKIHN
Procedure, shortened: as §1

USP8 = molecular target: T5, USP8 (UniProt P40818)
T5 sequence (whole entry): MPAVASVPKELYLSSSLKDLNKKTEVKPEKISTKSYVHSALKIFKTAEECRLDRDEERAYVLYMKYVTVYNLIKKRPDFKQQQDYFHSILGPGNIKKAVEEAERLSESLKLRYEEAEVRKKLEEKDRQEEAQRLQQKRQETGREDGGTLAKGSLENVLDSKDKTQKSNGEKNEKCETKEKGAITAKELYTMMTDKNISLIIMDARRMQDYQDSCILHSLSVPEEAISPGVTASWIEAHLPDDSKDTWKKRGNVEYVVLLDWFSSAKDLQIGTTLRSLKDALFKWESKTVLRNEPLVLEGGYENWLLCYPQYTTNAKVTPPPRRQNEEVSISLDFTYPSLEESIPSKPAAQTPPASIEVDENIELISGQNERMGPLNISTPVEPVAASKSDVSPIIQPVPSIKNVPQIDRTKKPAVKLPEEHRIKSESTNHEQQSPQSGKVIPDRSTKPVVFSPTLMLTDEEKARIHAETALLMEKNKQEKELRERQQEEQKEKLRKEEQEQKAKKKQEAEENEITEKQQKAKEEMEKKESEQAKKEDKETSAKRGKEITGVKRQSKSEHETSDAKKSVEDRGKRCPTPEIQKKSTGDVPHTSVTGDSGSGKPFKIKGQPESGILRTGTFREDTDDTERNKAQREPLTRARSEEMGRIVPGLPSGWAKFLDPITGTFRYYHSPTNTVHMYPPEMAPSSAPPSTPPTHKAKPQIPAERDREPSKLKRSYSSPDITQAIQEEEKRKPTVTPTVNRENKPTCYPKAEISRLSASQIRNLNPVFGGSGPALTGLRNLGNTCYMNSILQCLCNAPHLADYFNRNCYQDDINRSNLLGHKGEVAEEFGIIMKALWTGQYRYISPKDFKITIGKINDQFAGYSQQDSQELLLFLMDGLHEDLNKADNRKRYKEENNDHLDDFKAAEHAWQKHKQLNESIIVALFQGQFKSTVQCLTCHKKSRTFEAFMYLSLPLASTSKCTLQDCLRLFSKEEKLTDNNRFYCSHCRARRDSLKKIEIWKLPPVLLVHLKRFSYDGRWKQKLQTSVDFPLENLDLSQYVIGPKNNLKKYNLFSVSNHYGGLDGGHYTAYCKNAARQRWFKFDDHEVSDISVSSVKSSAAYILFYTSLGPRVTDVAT
Procedure, shortened: as §1

USP9X = USP9X (UniProt Q93008)
Chain of USP9X (Q93008 whole entry): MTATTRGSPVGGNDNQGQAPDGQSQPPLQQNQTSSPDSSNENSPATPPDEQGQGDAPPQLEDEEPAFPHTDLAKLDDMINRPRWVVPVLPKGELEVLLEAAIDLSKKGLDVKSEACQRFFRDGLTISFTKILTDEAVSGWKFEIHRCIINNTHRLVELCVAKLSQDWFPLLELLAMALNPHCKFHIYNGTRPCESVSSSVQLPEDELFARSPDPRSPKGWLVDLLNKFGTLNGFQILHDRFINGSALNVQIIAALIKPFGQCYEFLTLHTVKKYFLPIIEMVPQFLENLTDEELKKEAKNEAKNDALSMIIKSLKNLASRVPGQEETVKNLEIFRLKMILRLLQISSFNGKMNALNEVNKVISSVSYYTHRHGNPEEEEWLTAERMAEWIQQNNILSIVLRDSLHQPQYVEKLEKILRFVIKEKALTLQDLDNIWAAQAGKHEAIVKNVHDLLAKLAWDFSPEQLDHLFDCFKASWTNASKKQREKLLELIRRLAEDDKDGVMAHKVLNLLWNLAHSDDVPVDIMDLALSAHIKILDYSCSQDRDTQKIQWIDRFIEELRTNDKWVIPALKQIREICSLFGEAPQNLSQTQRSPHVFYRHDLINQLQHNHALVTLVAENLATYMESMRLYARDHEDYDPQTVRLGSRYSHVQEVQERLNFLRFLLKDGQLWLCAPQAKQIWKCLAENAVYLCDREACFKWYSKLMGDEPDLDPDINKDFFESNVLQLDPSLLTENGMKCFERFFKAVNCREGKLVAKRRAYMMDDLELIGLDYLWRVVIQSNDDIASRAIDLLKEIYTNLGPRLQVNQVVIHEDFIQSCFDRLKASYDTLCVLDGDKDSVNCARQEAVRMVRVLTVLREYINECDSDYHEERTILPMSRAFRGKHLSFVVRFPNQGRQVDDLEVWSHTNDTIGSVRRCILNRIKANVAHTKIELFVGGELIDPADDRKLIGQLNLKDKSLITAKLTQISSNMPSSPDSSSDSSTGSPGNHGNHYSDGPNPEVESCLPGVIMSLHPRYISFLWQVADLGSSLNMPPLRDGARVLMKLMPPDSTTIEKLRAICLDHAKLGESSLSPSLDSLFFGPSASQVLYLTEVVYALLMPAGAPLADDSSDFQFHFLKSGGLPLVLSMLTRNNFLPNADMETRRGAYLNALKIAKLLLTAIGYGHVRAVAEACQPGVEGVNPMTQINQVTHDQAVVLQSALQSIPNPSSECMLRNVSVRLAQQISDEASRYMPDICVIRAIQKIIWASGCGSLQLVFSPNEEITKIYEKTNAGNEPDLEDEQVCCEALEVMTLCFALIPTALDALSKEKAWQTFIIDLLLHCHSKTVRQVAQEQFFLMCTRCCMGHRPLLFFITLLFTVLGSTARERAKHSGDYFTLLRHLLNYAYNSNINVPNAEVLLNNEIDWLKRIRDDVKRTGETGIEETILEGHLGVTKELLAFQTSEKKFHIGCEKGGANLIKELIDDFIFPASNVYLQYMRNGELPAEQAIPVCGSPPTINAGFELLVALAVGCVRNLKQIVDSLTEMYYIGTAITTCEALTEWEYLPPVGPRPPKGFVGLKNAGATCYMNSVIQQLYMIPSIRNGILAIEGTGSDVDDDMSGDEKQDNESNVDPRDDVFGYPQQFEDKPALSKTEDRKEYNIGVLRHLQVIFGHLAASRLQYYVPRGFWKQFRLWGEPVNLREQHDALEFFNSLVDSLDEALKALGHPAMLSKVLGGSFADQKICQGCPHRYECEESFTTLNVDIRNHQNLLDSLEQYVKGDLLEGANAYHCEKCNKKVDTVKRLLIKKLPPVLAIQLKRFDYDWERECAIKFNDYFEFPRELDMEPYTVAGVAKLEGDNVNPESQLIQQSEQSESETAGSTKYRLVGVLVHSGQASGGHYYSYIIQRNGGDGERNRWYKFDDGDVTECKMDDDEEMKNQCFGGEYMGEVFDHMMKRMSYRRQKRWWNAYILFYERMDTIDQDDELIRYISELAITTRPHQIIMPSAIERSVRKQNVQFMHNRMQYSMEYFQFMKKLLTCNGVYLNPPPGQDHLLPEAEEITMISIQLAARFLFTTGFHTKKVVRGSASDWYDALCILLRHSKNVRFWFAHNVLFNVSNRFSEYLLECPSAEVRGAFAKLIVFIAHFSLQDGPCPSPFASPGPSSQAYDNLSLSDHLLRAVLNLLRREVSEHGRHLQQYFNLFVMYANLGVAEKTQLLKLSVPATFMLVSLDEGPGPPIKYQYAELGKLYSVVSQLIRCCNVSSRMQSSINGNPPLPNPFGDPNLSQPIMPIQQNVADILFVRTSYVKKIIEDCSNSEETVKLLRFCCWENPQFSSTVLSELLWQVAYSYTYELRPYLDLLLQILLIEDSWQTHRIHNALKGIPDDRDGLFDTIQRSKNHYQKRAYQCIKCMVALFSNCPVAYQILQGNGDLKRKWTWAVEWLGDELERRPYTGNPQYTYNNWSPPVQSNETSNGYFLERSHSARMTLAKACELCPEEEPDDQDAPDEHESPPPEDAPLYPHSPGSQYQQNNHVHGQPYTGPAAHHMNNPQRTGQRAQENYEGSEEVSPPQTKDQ
Procedure, shortened: as §1

UniProt O00487 = molecular target: UniProt O00487
Chain of UniProt O00487 (O00487 whole entry): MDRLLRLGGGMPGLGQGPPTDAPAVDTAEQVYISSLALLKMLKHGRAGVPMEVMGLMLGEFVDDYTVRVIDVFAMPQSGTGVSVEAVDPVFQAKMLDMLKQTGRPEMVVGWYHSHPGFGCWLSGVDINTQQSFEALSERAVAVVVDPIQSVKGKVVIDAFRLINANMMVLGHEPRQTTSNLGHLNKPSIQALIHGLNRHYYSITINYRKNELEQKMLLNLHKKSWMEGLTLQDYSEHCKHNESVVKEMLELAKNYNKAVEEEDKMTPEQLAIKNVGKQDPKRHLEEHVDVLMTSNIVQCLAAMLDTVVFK
Procedure, shortened: as §1

Measured: log2 ratio of Biotin-Ahx-Ub-VS probe labelling

CS(=O)(=O)c1ccc(NC(=O)CCl)cc1
inactive: USP42 0.0549 | USP46 0.119 | USP47 -0.0487 | USP48 -0.946 | USP5 0.0085 | USP54 0.431 | USP7 -0.156 | USP8 0.012 | USP9X -0.388 | UniProt O00487 -0.115
